In assay [1] the target is Mitogen-activated protein kinase 3 (Homo sapiens) (UniProt P27361). To be noted: at 1 µM.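 Further: values are mean percent inhibition of MAPK3.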
Assay [2] concerns the target SRSF protein kinase 3 (Homo sapiens) (UniProt Q9UPE1). As to conditions: at 0.1 µM.
Assay [3] shares this target. As to conditions: at 1 µM.
Assay [4] concerns the target Mitogen-activated protein kinase 14 (Homo sapiens) (UniProt Q16539). As to conditions: at 0.1 µM.
Assay [5] has the same target. To be noted: at 1 µM.
In assay [6] the target is Mitogen-activated protein kinase 11 (Homo sapiens) (UniProt Q15759). As to conditions: at 0.1 µM.
Sequence of Mitogen-activated protein kinase 11 (Homo sapiens) (Q15759 whole entry): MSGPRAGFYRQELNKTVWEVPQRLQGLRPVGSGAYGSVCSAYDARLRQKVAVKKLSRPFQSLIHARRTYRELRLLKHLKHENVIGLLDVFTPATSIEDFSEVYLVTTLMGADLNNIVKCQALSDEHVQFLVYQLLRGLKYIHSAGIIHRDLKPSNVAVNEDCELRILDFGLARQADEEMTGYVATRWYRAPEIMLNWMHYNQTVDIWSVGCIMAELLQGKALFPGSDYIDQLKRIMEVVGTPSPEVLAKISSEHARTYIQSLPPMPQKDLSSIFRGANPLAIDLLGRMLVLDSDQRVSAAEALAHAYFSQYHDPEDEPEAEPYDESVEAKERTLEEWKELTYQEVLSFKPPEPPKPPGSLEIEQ
For assay [7] the target is unchanged. To be noted: at 1 µM.
The target in assay [8] is T1, Mitogen-activated protein kinase 13 (Homo sapiens) (UniProt O15264).
T1 sequence (whole entry): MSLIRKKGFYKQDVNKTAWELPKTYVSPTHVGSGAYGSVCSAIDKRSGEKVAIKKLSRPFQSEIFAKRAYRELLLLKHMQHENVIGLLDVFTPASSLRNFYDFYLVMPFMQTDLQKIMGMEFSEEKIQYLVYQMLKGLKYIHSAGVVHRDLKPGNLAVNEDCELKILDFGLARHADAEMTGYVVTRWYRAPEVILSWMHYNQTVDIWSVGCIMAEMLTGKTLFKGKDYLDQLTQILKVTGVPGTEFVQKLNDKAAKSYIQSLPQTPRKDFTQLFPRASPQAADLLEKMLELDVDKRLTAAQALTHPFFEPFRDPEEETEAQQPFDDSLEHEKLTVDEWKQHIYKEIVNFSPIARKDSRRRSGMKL
To be noted: at 0.1 µM.

For assay [9], the target named is T1, Mitogen-activated protein kinase 13 (Homo sapiens). To be noted: at 1 µM.
Assay [10] addresses T2, Mitogen-activated protein kinase 12 (Homo sapiens) (UniProt P53778).
T2 sequence (whole entry): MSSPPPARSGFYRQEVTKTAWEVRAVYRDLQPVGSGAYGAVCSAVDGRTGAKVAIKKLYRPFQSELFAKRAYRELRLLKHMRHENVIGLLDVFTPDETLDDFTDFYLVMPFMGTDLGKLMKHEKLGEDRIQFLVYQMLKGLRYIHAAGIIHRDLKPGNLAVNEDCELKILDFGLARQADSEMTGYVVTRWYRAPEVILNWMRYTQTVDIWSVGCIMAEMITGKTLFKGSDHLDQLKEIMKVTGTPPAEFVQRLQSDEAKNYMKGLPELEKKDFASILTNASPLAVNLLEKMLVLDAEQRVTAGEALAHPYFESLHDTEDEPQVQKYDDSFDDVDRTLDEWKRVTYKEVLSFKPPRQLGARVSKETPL
As to conditions: at 0.1 µM.

SMILES strings stand for the structures. Values joined by “and” are separate entries in the source; they are usually repeats but may differ in a detail not shown here. Equal entries are not always repeated.

In ChEMBL document CHEMBL1961873, “Compounds: GSK PKIS; Assays: Nanosyn kinase panel” (2012) one finds inhibition data, which are given here for 15 compounds.

Sequence of Mitogen-activated protein kinase 14 (Homo sapiens) (Q16539 whole entry): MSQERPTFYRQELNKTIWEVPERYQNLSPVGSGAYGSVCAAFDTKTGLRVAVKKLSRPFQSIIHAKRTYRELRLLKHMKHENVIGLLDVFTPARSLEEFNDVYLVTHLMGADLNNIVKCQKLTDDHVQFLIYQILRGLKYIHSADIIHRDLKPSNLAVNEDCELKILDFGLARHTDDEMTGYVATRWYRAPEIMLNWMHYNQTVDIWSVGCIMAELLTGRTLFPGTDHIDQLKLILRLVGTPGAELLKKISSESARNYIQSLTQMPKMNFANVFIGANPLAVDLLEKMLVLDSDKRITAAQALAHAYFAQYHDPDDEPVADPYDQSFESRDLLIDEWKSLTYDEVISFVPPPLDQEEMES
Sequence of SRSF protein kinase 3 (Homo sapiens) (Q9UPE1 whole entry): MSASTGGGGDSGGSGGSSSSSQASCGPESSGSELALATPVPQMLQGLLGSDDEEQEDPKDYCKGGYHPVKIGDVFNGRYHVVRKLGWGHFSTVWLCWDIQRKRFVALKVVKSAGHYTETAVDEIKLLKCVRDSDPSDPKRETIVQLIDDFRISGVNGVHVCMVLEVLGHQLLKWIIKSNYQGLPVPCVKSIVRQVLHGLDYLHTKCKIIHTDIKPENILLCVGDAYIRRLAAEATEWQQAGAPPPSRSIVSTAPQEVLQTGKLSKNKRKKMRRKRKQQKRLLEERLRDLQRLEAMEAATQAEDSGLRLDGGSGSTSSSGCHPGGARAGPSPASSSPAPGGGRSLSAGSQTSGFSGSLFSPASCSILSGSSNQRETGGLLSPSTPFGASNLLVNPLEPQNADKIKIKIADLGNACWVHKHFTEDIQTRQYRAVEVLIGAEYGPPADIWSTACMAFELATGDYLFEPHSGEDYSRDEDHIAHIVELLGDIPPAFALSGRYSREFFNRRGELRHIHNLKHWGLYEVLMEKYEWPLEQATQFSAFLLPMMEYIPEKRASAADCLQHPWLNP
Sequence of Mitogen-activated protein kinase 3 (Homo sapiens) (P27361 whole entry): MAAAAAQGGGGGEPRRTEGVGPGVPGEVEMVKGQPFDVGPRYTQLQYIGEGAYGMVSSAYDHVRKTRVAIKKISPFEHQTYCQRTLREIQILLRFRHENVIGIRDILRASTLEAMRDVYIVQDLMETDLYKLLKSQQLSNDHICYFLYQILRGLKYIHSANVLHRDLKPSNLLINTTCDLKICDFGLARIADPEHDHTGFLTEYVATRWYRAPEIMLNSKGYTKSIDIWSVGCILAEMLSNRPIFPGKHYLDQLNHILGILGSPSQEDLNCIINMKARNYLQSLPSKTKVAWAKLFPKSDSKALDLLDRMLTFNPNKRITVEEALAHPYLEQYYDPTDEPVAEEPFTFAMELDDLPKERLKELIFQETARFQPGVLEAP

Take `N#Cc1cccc(Nc2ncc(-c3ccccc3)o2)c1`: the inhibition (as a rule, the change of the read-out against control, counted positive when it falls) in assay [1] was 4.14%; in assay [2] it was -0.78%; in assay [3], 0.7%; in assay [4], 2.24%; in [5], 3.69%; in assay [6] it was 1.51%. In addition, the inhibition in assay [7] is 5.93%; in assay [8] it was -0.16%; in [9], 2.33%; in assay [10] it was 3.74%.
For `O=C(O[C@H]1CN[C@H](C#Cc2cc3ncnc(Nc4ccc5c(cnn5Cc5ccccc5)c4)c3s2)C1)N1CCOCC1`, the inhibition in assay [1] was 1.75%; in assay [2] it was -1.9%; in assay [3], -0.82%; in assay [4], 0.21%; in [5], 0.45%; in assay [6], 1.51%. The inhibition in assay [7] was 4.76%; in [8], -1.3%; in [9] it was -2.91%; in assay [10] it was -1.24%.
`COC(=O)Nc1nc2ccc(Oc3ccc(NC(=O)Nc4cc(C(F)(F)F)ccc4F)cc3)cc2s1`: the inhibition in assay [1] is -0.75%; in assay [2], 0.81%; in assay [3], 9.68%; in assay [4] it was 18.9%; in assay [5], 63.7%; in [6] it was 7.18%. Further, the inhibition in [7] stood at 51.5%; in assay [8], 0.05%; in assay [9], 0.18%; in assay [10], 0.98%.
`Cc1ccc(-c2cc3c(NC(=O)C4CC4)ncnc3o2)cc1`: the inhibition in [1] was 1.29%; in [2], 0.82%; in [3], 0.53%; in assay [4], 3.56%; in [5] it was 6.38%; in assay [6] it was 1.17%. Further, the inhibition turned out to be 7.45% in [7], 5.13% in assay [8], 4.2% in [9] and 1.34% in assay [10].
For the compound `CN(C)CCNC(=O)Nc1ccc(N(C)c2ccnc(Nc3ccc(CS(C)(=O)=O)cc3)n2)cc1`, the inhibition in [1] was 1.29%; in [2], 1.45%; in [3] it was -2.85%; in [4] it was 2.66%; in assay [5], 7.04%; in [6] it was 2.16%. Also, the inhibition in assay [7] is 2.52%; in assay [8], 1.99%; in assay [9], 3.74%; in [10], -0.76%.
On to `CS(=O)(=O)CCNCc1ccc(-c2ccc3ncnc(Nc4ccc(OCc5cccc(C(F)(F)F)c5)cc4)c3c2)o1`, for which the inhibition in assay [1] is 5%; in assay [2] it was -2.18%; in assay [3], -0.47%; in assay [4], 11.9%; in [5] it was 13.9%; in assay [6] it was 1.8%. The inhibition is 5.06% in [7], 5.4% in assay [8], 5.66% in [9] and 3.43% in assay [10].
On to `CN1CCC(C(=O)Nc2n[nH]c3nc(-c4ccc(O)cc4)c(Br)cc23)CC1`, for which the inhibition in [1] was 6.59% and 1.2%; in [2], -1.97% and -1.1%; in assay [3] it was -0.76% and -0.97%; in assay [4], 1.69% and 4.12%; in assay [5], 13% and 10.5%; in [6] it was 4.89% and 2.05%. The inhibition in assay [7] is 17.5% and 8.93%; in assay [8], 2.74% and 2.79%; in assay [9], 13.7% and 11.6%; in [10], 4.48% and 2.47%.
As for `Cc1c2ccc(N(C)c3ccnc(Nc4cccc(S(N)(=O)=O)c4)n3)cc2nn1C`, the inhibition in [1] is 4.37%; in [2] it was -0.02%; in assay [3], -0.13%; in assay [4], 2.68%; in assay [5], 17.1%; in assay [6], 7.06%. Further, the inhibition in assay [7] was 16%; in assay [8] it was 5.49%; in assay [9], 5.64%; in assay [10], 5.17%.
In the case of `COc1ccc2ncn(-c3cc(O[C@H](C)c4ccccc4C(F)(F)F)c(C(N)=O)s3)c2c1`, the inhibition was 0.26% in [1]; -1.14% in assay [2]; -0.79% in assay [3]; -5.71% in assay [4]; 0.3% in [5]; -0.35% in assay [6]. Moreover, the inhibition in assay [7] was 0.3%; in assay [8], -0.27%; in assay [9] it was -1.08%; in assay [10], 0.21%.
As for `Fc1ccc(Nc2nccc(-c3c(-c4ccc(C(F)(F)F)cc4)nn4ncccc34)n2)cc1F`, the inhibition in [1] was -0.07%; in [2] it was 0.64%; in assay [3] it was 0.08%; in assay [4], 1.53%; in [5], 8.46%; in assay [6], 1.28%. Moreover, the inhibition in assay [7] is 3.29%; in assay [8], -4.93%; in assay [9] it was 4.25%; in [10] it was 5.22%.
In the case of `CCS(=O)(=O)c1ccc(OC)c(Nc2ncc(-c3cccc(C(C)=O)c3)o2)c1`, the inhibition in assay [1] stood at 4.06%; in assay [2], 0.96%; in assay [3], 0.97%; in assay [4], 2.16%; in [5], 5.09%; in [6] it was 3.95%. Moreover, the inhibition is 3.42% in assay [7], -0.9% in assay [8], 3.45% in assay [9] and -1.65% in assay [10].
For `CNC(=O)c1sc(-n2cnc3cc(OC)c(OC)cc32)cc1OCc1ccccc1C(F)(F)F`, the inhibition in [1] is 3.4%; in assay [2], -2.11%; in [3] it was -0.26%; in assay [4], 5.47%; in assay [5], 5.08%; in [6], 4.76%. Also, the inhibition in assay [7] stood at 4.92%; in assay [8], 3.34%; in [9] it was 1.88%; in assay [10], 1.92%.
As to `COc1c(C(N)=O)cc(-c2ccc(Cl)cc2)cc1-c1ccc(S(N)(=O)=O)cc1`, the inhibition in assay [1] is 5.76%; in assay [2], 2.9%; in assay [3] it was 0.68%; in assay [4], 8.26%; in assay [5], 10.3%; in [6] it was 4.78%. Further, the inhibition was determined as 4.22% in assay [7], 4.33% in [8], 6.61% in assay [9] and 4.27% in [10].
Consider `COc1cc(N2CCN(C(C)C)CC2)ccc1Nc1nc(Nc2cccc(F)c2C(=O)O)c2cc[nH]c2n1`, for which the inhibition in assay [1] was 5.94%; in assay [2], -1.11%; in [3], 3.96%; in assay [4] it was 6.33%; in assay [5] it was 9.12%; in [6] it was 3.15%. The inhibition came to 5.38% in assay [7], 4.97% in assay [8], 4.09% in assay [9] and 0.95% in [10].
`O=C(Nc1n[nH]c2nnc(-c3cccnc3)cc12)C1CC1`: the inhibition in assay [1] was 0.8%; in [2] it was -0.02%; in assay [3] it was -4.68%; in [4] it was -0.2%; in assay [5], -1.37%; in assay [6], 0.57%. For the same compound, the inhibition in [7] is 2.39%; in [8] it was -0.07%; in [9], 5.16%; in assay [10] it was 0.25%.
